An excerpt weighted towards active compounds, which were near 4.1% of everything screened.
Jurkat NFkB inh: inhibitors of the PMA/ionomycin-induced NF-kB reporter in Jurkat cells | 330,000 compounds, 0.53% hits | PMA/ionomycin-induced NF-kB luciferase reporter, luminescence | inhibition, % at 4 µM; in the data active = inhibition above about 50%
Gli-Sufu antag: Gli-Sufu pathway antagonism. Sufu-KO-LIGHT fibroblasts, Gli luciferase reporter luminescence. inhibition, % at 5 µM. 340,000 compounds, 0.74% hits;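 active = inhibition above about 55%, limit read from the data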;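 also: 0% = DMSO-treated cells and 100% = wells with medium but no cells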
Mdm2 MdmX PPI: disrupts the human Mdm2-MdmX interaction; SaOS-2 split-luciferase Mdm2/MdmX complementation, luminescence; inhibition, % at 8 µM; 330,000 compounds, 3% hits; AID 485346;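 active = inhibition of at least 50% at 8 µM in the primary screen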
Target sequence (O15151 whole entry, looked up): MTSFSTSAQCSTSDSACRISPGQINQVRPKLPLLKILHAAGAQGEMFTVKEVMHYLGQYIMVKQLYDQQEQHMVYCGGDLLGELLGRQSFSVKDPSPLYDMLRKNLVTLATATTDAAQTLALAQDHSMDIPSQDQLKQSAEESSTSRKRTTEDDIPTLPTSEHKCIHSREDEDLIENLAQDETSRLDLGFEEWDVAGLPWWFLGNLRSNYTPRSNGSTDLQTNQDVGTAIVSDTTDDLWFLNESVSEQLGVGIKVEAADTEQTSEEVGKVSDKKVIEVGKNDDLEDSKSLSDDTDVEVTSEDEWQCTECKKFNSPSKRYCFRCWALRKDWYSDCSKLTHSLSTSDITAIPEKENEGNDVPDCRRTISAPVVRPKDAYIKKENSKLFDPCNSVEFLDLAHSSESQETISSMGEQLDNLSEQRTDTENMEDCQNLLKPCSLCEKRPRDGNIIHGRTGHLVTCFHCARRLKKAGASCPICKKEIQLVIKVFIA
Target sequence (Q00987 whole entry, looked up): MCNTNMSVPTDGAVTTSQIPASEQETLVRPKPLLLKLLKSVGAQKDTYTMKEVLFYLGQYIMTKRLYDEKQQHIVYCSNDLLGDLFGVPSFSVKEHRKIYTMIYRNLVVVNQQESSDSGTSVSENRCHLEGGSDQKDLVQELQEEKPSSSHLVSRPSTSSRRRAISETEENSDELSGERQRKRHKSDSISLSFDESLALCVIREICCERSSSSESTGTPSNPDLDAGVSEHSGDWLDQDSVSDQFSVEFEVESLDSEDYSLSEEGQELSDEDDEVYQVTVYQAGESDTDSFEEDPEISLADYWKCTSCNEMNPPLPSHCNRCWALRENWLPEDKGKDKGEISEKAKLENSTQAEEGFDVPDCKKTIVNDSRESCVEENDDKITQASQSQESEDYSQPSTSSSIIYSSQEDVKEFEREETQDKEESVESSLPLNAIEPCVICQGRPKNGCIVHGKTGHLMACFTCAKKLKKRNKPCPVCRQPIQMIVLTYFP
KLF5 inh: kruppel-like factor 5 inhibition | DLD-1 KLF5 promoter-luciferase reporter, luminescence | inhibition, % at 5 µM | 290,000 compounds, 0.23% hits | AID 1700;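 active = inhibition above a per-plate limit of that plate's mean compound inhibition plus 3 SD, cut at about 60% in these data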;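 also: 0% = DMSO wells and 100% = LY294002 at 200 µM; higher means less KLF5 promoter-driven luciferase light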
aSyn 5UTR inh: MLPCN primary screen, SNCA 5' untranslated region; alpha-synuclein 5'UTR reporter, inhibitor activity; inhibition, % (tested at 7.5 µM); 300,000 compounds, 0.82% hits; AID 1813; in the data active = inhibition above about 60%;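 also: H4 neuroglioblastoma cells stably carrying SNCA 5'UTR luciferase fusion; 0% = DMSO wells and 100% = positive control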
697 NFkB inh: lowers PMA/ionomycin-induced NF-kB signal in 697 B cells. 697 B-cell NF-kB luciferase reporter, 16 h. inhibition, % at 4 µM. 330,000 compounds, 0.33% hits; in the data active = inhibition above about 35%
Gli antag conf: confirmation of Gli-SUFU pathway antagonists; shares compounds with Gli-Sufu antag; Sufu-KO-LIGHT cells, Gli luciferase reporter, luminescence; inhibition, % at 5 µM; 2,500 compounds, 40% hits; AID 602428;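 active = mean inhibition at 5 µM reaching about 45%, limit read from the data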;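 also: plate controls were DMSO-treated cells for no effect and wells lacking cells for full effect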
SufuKO cytotox: cytotoxicity counter-screen for Gli-SUFU antagonists | shares compounds with Gli-Sufu antag | Sufu-KO-LIGHT cells cytotoxicity, ATP luminescence | cytotoxicity, % at 5 µM | 2,500 compounds, 32% hits;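 active = mean cytotoxicity at 5 µM above about 25%, limit read from the data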;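 also: cells exposed to compound overnight for roughly 16 to 18 hours; plate controls were DMSO wells with cells for no effect and medium without cells for full effect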
Wnt3a counter: Wnt3a reporter inhibition counter-screen; Wnt-LIGHT cells, Wnt3a-driven luciferase reporter, luminescence; AID 651995; inhibition, % at 6.25 µM; 2,500 compounds, 20% hits; shares compounds with Gli-Sufu antag;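 active = mean inhibition above about 25%, limit read from the data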
* marks the source's active call; other numbers are inactive results; / = not tested or not shown.

SMILES | Jurkat NFkB inh | Gli-Sufu antag | Mdm2 MdmX PPI | KLF5 inh | aSyn 5UTR inh | 697 NFkB inh | Gli antag conf | SufuKO cytotox | Wnt3a counter
CC(NCC(O)COc1ccc(Br)cc1)c1ccccc1 (centres undefined) | 1 | 58* | 5 | -30 | 16 | 7 | 14 | 2 | -37
Cn1c(CNC(=O)CNC(=O)c2ccccc2F)cc(=O)n(C)c1=O | 14 | 53 | -1 | -36 | 4 | -15 | 4 | 12 | -23
CCn1c(SCc2nc3ccccc3c(=O)[nH]2)nc2ccccc21 | 5 | 56* | 18 | -37 | 10 | -1 | 13 | 26* | -24
C=CCn1c(=N)n(CC(=O)c2cccc([N+](=O)[O-])c2)c2ccccc21 | -24 | 8 | 20 | -3 | -77 | -20 | / | / | /
CC(C)(C)n1nnnc1C(c1cccc(C(F)(F)F)c1)N1CCC(O)CC1 (centres undefined) | 3 | 6 | -9 | -44 | 10 | -2 | / | / | /
O=C(CC(C(=O)NCc1ccccc1)c1nc2ccccc2c(=O)[nH]1)NCc1ccccc1 (centres undefined) | -2 | -34 | 8 | -18 | 10 | 6 | / | / | /
COC(=O)N/N=C(\C)c1ccc(C)c([N+](=O)[O-])c1 | -2 | -16 | 9 | 0 | -31 | 10 | / | / | /
CCCn1c2c(c(=N)c3c1CCC3)CCCC2 | 15 | 61* | 24 | -32 | 2 | 7 | 60* | 19 | 2
Cc1cc(SCC(=O)N/N=C/c2ccc(O)c(O)c2)nc2ccccc12 | 28 | 18 | 34 | -37 | 0 | -63 | / | / | /
CCOc1ccc(-n2c(SCc3ccc(C#N)cc3)nnc2-c2cccnc2)cc1 | -18 | 95* | 7 | 11 | 25 | -7 | 27 | 4 | -24
COc1ccc(NS(=O)(=O)c2ccc(N3CCOCC3)c(N)c2)cc1 | 25 | 62* | -7 | / | / | -25 | 61* | 26* | 28*
O=C(COC(=O)/C=C/c1ccc(OC(F)F)cc1)NC1CCCCCC1 | 12 | -2 | 0 | / | / | -1 | / | / | /
O=c1cc(C=NNc2ccccc2)[nH]c(=O)[nH]1 | / | 13 | / | / | / | / | / | / | /
Cc1cc(C)n(C(C)CC(=O)Nc2ccc(-c3ccno3)cc2)n1 (centres undefined) | 1 | 56* | 13 | 0 | -2 | -27 | 16 | -1 | -16
COc1cc2nc(=S)n3[nH]c(CCn4nc(C)cc4C)nc3c2cc1OC | -1 | 68* | 18 | 10 | 8 | 20 | 40 | 13 | 5
O=C(NCc1nc2ccccc2[nH]1)C1=C[C@H](c2ccc(C(F)(F)F)cc2)C[C@H](OCCCCO)O1 | -4 | 6 | -26 | / | 0 | -19 | / | / | /
CC1=C(C(=O)c2ccccc2)C(c2ccc(N3CCOCC3)cc2)NC(=O)N1 (centres undefined) | 12 | 8 | 9 | -32 | -28 | 6 | / | / | /
CC(C)(C)NC(=O)c1cccc(NC(=O)c2ccc(NC(=O)c3ccco3)cc2)c1 | -18 | 75* | 15 | -20 | -45 | -13 | 18 | 12 | -87
Cc1cccc(COCC(Cc2ccccc2)N2CCN(C(=O)c3cccc(C)c3)CCC2=O)c1 (centres undefined) | -8 | 4 | 26 | -6 | 8 | 6 | / | / | /
COc1ccccc1N(Cc1ccccc1)S(=O)(=O)c1cccc(C(=O)Nc2ccc(C(C)=O)cc2)c1 | -26 | -24 | 11 | -39 | -88 | -59 | / | / | /
CN(C)c1ccc(/C=C/c2c([N+](=O)[O-])c(=O)n(C)c(=O)n2C)cc1 | -20 | -2 | -11 | 4 | -38 | 14 | / | / | /
C/C(=N\O)C(C)(C)Nc1ccccc1F | -1 | 96* | -13 | -25 | 11 | 4 | 10 | 13 | -27
O=[N+]([O-])c1ccc(N/N=C/c2sc(N3CCOCC3)nc2-c2ccccc2)c(S(=O)(=O)Nc2ccccc2Cl)c1 | / | 69* | / | -20 | / | / | 81* | 12 | 60*
Cc1ccc(-c2n[nH]c(=S)n2/N=C/c2c(C)nn(-c3ccccc3)c2C)cc1 | 7 | 3 | -20 | -46 | 33 | 4 | / | / | /
O=C(CSc1nnnn1C1CC2C=CC1C2)Nc1ccc(C(=O)O)cc1 (centres undefined) | 1 | -10 | -35 | / | -11 | -19 | / | / | /
SMILES | Jurkat NFkB inh | Gli-Sufu antag | Mdm2 MdmX PPI | KLF5 inh | aSyn 5UTR inh | 697 NFkB inh | Gli antag conf | SufuKO cytotox | Wnt3a counter
CC(C)OCCCNC(=O)Cn1ccc2cc(S(=O)(=O)N3CCCCC3)ccc21 | -2 | -15 | 4 | 1 | 5 | 1 | / | / | /
FC(F)Oc1ccc(-n2cc(-c3ccccc3)[n+]3c2CCCCC3)cc1 | 13 | 66* | 28 | -9 | -1 | 11 | 58* | 24 | -4
Cc1cc(C)c2oc(C(=O)Nc3ccc(S(=O)(=O)N4CCC(C)CC4)cc3)cc(=O)c2c1 | 34 | 36 | 29 | 12 | 11 | 4 | / | / | /
CN(C)S(=O)(=O)c1ccc(S(=O)(=O)N2CCCC(C(=O)NC3CCCC3)C2)cc1 (centres undefined) | 16 | 70* | 4 | 6 | -1 | -8 | 28 | 33* | 3
CCN(CC(=O)Nc1ccc([N+](=O)[O-])cc1OC)c1ccccc1 | -26 | 8 | 10 | 9 | -10 | -2 | / | / | /
Cc1cccn2c(=O)nc(SCC(=O)c3ccccc3)nc12 | -64 | -7 | -45 | / | -26 | -17 | / | / | /
Cn1c(N)c(C(=O)COC(=O)c2ncc(Cl)c(Cl)c2Cl)c(=O)n(C)c1=O | 12 | -2 | 4 | -25 | -43 | 5 | / | / | /
CC(=O)N1CC(=O)N(c2ccccc2)C1=O | 5 | 8 | -20 | -15 | -2 | 15 | / | / | /
CC(C(=O)NCCSCc1cccc(Cl)c1)N(c1ccccc1)S(C)(=O)=O (centres undefined) | 1 | 19 | -23 | -19 | 15 | -5 | / | / | /
CC(C)(C)c1ccc(S(=O)(=O)NCC2CCCO2)cc1 (centres undefined) | -1 | 62* | -13 | -20 | 5 | 5 | 23 | 3 | -38
Cc1occc1-c1nnc(SCC(=O)c2c(N)n(Cc3ccccc3)c(=O)n(C)c2=O)n1C | 3 | 6 | -1 | -21 | 10 | 0 | / | / | /
CC(=O)c1ccc(S(=O)(=O)Oc2ccc(-c3ccc(C(=O)O)cc3)cc2)cc1 | 5 | -13 | 21 | 16 | 11 | 13 | / | / | /
COc1ccc(N(C(=O)c2snc(C(N)=O)c2N)C(C(=O)NC2CCCC2)c2cccs2)cc1OC (centres undefined) | -3 | -1 | -8 | 5 | 17 | 13 | / | / | /
CCCn1c2c(c(=N)c3c1CCC3)CCC2 | 36 | 21 | 1 | -27 | -12 | 3 | / | / | /
Cc1cccnc1CN1CCN(C(=O)c2cc(COc3ccc4ncccc4c3)on2)CC1 | 26 | 62* | 38 | -18 | 3 | -47 | 66* | 27* | 27*
CCCc1cc(C(=O)O)c2ccccc2n1 | 16 | 2 | 17 | -30 | -6 | 6 | / | / | /

Screening data deposited in PubChem BioAssay by several laboratories.
